Laboratory results published in PubChem BioAssay (Tox21).
Inconclusive results are not listed. The source made the active and inactive calls. Unless noted, calls come from the whole dose curve; as a rule, active = well fitted curve in the direction sought with a large enough effect in the repeat runs; inconclusive = weak or mixed curves; inactive = no such curve, though single readings can be large; an effect the other way counts as inactive or inconclusive.

How the values were obtained:
[1] = qHTS assay to test for compound auto fluorescence at 535 nm (green) in HEK293 cells (AID 720680)
[2] = qHTS assay to test for compound auto fluorescence at 460 nm (blue) in HEK293 cell free culture (AID 720681)
Method in brief: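 Compounds were added to cell-free DMEM with 10% FBS and fluorescence read directly. The blue channel used 405 nm excitation and 460 nm emission, with triamterene as the reference fluorophore.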

[3] = qHTS assay to test for compound auto fluorescence at 535 nm (green) in HEK293 cell free culture (AID 720682)
Method in brief: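 No cells present: wells hold DMEM supplemented with 10% FBS, into which compound or vehicle is pinned. Green emission is then recorded (485 nm excitation, 535 nm emission) and scaled to fluorescein.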

[4] = qHTS assay to test for compound auto fluorescence at 590 nm (red) in HEK293 cell free culture (AID 720683)
Method in brief: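 Cell-free wells of DMEM with 10% FBS received compound, and intrinsic fluorescence was read at excitation/emission 540/590 nm. Values expressed as equivalence to Rose Bengal sodium.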

[5] = qHTS assay to test for compound auto fluorescence at 590 nm (red) in HepG2 cell free culture (AID 720684)
Method in brief: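 Auto fluorescence equivalency versus Rose Bengal sodium, red channel Ex/Em 540/590 nm; compounds in cell-free MEM/10% FBS; DMSO vehicle control.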

[6] = qHTS assay to test for compound auto fluorescence at 460 nm (blue) in HepG2 cell free culture (AID 720685)
Method in brief: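 Cell-free plates of MEM plus 10% FBS received 23 nL compound or DMSO vehicle; blue-channel (405/460 nm) intensity scored against triamterene as reference fluorophore.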

[7] = qHTS assay to test for compound auto fluorescence at 535 nm (green) in HepG2 cell free culture (AID 720686)
[8] = target: Glucocorticoid receptor (Homo sapiens) (UniProt P04150); experiment: qHTS assay to identify small molecule agonists of the glucocorticoid receptor (GR) signaling pathway (AID 720691; active = well fitted activation curve with a large enough effect in the signal ratio in the repeat runs, not every such curve was filed as active; the % refers to the signal ratio)
Glucocorticoid receptor (Homo sapiens), sequence (P04150 whole entry, looked up): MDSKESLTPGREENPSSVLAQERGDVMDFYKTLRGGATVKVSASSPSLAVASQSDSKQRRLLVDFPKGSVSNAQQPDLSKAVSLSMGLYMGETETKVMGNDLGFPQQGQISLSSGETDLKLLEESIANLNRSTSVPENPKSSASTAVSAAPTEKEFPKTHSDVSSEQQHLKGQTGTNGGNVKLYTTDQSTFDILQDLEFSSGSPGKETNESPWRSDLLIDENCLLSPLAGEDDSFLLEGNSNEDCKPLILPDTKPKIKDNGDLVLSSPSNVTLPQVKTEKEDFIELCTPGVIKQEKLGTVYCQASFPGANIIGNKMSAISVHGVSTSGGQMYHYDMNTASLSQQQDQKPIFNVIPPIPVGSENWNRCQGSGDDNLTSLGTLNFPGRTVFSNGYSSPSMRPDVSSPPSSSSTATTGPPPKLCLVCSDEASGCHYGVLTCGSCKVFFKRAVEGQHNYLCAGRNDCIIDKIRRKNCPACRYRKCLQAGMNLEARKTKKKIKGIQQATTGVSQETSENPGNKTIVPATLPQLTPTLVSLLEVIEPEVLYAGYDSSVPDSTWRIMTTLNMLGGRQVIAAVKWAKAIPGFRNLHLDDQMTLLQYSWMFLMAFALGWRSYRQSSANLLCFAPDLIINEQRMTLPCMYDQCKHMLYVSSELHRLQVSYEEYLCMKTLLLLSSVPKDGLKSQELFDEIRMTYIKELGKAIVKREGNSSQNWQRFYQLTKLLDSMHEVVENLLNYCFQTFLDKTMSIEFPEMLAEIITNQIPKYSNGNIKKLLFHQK
Method in brief: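 Measures GR pathway activation through a GRE-beta-lactamase reporter stably integrated in HeLa cells, with 18 h compound treatment at 37 C and fluorescence detection using a FRET substrate.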

[9] = target: Glucocorticoid receptor (Homo sapiens) (UniProt P04150); experiment: qHTS assay to identify small molecule antagonists of the glucocorticoid receptor (GR) signaling pathway (AID 720692; active = well fitted inhibition curve with a large enough effect in the signal ratio in the repeat runs, not every such curve was filed as active; the % refers to the signal ratio; note: potency is the fitted concentration of half-maximal effect)
Method in brief: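 Tox21 10K library screened in concentration-response for blockade of dexamethasone (5 nM final)-induced GRE-bla reporter activity in HeLa cells; 18 h treatment, fluorescence read.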

[10] = qHTS assay to identify small molecule antagonists of the glucocorticoid receptor (GR) signaling pathway - cell viability counter screen (AID 720693); note: nearly all actives have a fitted effect of over 55% in size
[11] = qHTS assay for identifying genotoxic compounds that show differential cytotoxicity against isogenic chicken DT40 cell lines with known DNA damage response pathways - wild type cell line (AID 743012); note: nearly all actives have a fitted effect of over 60% in size; note: potency is the fitted concentration of half-maximal effect
Method in brief: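 Endpoint: CellTiter-Glo luminescence, 30 min RT. Cells: wild type DT40, 300/well. Exposure: compounds in DMSO, 40 h, 37 C/5% CO2, after ~0.5 h pre-incubation.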

[12] = qHTS assay for identifying genotoxic compounds that show differential cytotoxicity against isogenic chicken DT40 cell lines with known DNA damage response pathways - Rev3 mutant cell line (AID 743014); note: nearly all actives have a fitted effect of over 55% in size; note: potency is the fitted concentration of half-maximal effect
[13] = qHTS assay to identify small molecule antagonists of the androgen receptor (AR) signaling pathway - cell viability counter screen (AID 743033; note: nearly all actives have a fitted effect of over 45% in size)
[14] = qHTS assay to identify small molecule antagonists of the androgen receptor (AR) signaling pathway using the MDA cell line - cell viability counter screen (AID 743041; note: nearly all actives have a fitted effect of over 45% in size)
Method in brief: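 Compound exposure lasted 16 h at 37C in MDA-kb2 AR-luc cells stimulated with R1881. Protease-based CellTiter-Fluor reagent was applied for the final 30 min and fluorescence measured.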

[15] = qHTS assay to test for compound auto fluorescence at 460 nm (blue) in HepG2 cells (AID 720687)
Method in brief: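 HepG2 cells in MEM with 10% FBS, attached overnight at 37 C, were exposed to compound or DMSO for 1 hr at 37 C, 5% CO2. Blue fluorescence was read at 405/460 nm, with triamterene as reference fluorophore.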

[16] = qHTS assay for identifying genotoxic compounds that show differential cytotoxicity against isogenic chicken DT40 cell lines with known DNA damage response pathways - Rad54/Ku70 mutant cell line (AID 743015); note: nearly all actives have a fitted effect of over 60% in size
[17] = target: Androgen receptor (Homo sapiens) (UniProt P10275); experiment: qHTS assay to identify small molecule antagonists of the androgen receptor (AR) signaling pathway (AID 743035; active = well fitted inhibition curve with a large enough effect in the signal ratio in the repeat runs, not every such curve was filed as active; the % refers to the signal ratio)
Androgen receptor (Homo sapiens), sequence (P10275 whole entry, looked up): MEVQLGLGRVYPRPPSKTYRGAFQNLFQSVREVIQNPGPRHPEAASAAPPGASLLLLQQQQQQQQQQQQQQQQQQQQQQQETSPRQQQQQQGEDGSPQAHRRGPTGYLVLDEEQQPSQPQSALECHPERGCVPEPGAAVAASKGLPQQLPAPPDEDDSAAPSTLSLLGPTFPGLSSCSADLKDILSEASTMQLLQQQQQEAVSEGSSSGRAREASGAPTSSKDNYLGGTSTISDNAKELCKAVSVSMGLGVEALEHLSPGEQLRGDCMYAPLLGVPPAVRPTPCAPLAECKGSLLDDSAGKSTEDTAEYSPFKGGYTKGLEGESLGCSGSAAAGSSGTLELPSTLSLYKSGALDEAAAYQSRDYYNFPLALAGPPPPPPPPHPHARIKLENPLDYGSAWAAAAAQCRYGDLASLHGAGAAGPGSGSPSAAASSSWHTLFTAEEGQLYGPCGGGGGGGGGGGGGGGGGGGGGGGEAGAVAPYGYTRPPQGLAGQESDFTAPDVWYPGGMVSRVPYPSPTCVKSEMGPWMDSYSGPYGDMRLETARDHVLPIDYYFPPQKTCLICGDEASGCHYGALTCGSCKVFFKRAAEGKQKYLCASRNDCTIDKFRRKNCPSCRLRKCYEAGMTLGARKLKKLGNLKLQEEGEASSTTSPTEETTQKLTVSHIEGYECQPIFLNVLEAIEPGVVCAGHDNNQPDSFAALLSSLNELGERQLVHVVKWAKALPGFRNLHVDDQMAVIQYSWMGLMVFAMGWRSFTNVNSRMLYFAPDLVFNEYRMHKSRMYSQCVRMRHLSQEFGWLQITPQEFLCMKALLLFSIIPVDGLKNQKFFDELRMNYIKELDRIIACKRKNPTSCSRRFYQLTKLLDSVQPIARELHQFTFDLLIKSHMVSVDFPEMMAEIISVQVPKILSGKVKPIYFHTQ
Method in brief: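 R1881 agonist challenge of a HEK293 UAS-beta-lactamase AR reporter line in the presence of compound (16 h, 37C); signal taken as FRET fluorescence after 2 h with LiveBLAzer B/G substrate at room temperature.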

[18] = target: Androgen receptor (Homo sapiens) (UniProt P10275); experiment: qHTS assay to identify small molecule agonists of the androgen receptor (AR) signaling pathway using the MDA cell line (AID 743040; note: nearly all actives have a fitted effect of over 20% in size)
Method in brief: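 Testing was done with the MDA-kb2 AR-luc line, a human breast carcinoma stably transfected with MMTV-luciferase containing AR and GR response elements. Cells were exposed 16 h at 37C before ONE-Glo luminescence detection.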
% is set by controls: 0 for no effect and ±100 for the full control effect.

CCCCCCCC/C=C\CCCCCCCCO
inactive: outcome [1] | Potency [2] | outcome [3] | outcome [4] | outcome [5] | Potency [6] | outcome [7] | Potency [8] | Potency [9] | Potency [10] | Potency [11] | Potency [12] | Potency [13] | Potency [14]

C[C@]1(Cn2ccnn2)[C@H](C(=O)O)N2C(=O)C[C@H]2S1(=O)=O
inactive: outcome [1] | Potency [2] | outcome [3] | outcome [4] | outcome [5] | Potency [6] | outcome [7] | Potency [15] | Potency [10] | Potency [11] | Potency [12] | Potency [16] | Potency [13] | Potency [14]

C[C@@H](CN(C)C)CN1c2ccccc2Sc2ccccc21
active: Potency [11] 11.4 µM | Potency [12] 11.4 µM
inactive: fluorescence, % of fluorescein [1] -0.0143% [at 18.6 µM] | fluorescence, % of fluorescent control [2] 0.0136% [at 18.6 µM] | activity change [3] -0.0963% [at 18.6 µM] | fluorescence, % of fluorescent control [4] 0.012% [at 18.6 µM] | fluorescence, % of Rose Bengal [5] -0.209% [at 18.6 µM] | fluorescence, % of fluorescent control [6] 0.0401% [at 18.6 µM] | fluorescence, % of fluorescein control [7] -0.0052% [at 18.6 µM] | Potency [8] | Potency [10]

CCOc1cccc(-n2cc(C(=O)N3CCN(c4cc(C(=O)O)c5ccccc5c4)CC3)nc2-c2ccc(C)cc2)c1
active: Potency [9] 14.8 µM
inactive: outcome [1] | Potency [2] | outcome [3] | outcome [4] | outcome [5] | Potency [6] | outcome [7] | Potency [8] | Potency [10] | Potency [13] | Potency [17] | outcome [18]

CCOC(=O)OC(C)OC(=O)[C@@H]1N2C(=O)[C@@H](NC(=O)[C@H](N)c3ccccc3)[C@H]2SC1(C)C (some centres undefined)
inactive: fluorescence, % of fluorescein [1] 0.0714% [at 18.6 µM] | fluorescence, % of fluorescent control [2] 0.602% [at 18.6 µM] | activity change [3] -0.0186% [at 18.6 µM] | fluorescence, % of fluorescent control [4] -0.265% [at 18.6 µM] | fluorescence, % of Rose Bengal [5] 0.701% [at 18.6 µM] | fluorescence, % of fluorescent control [6] 0.443% [at 18.6 µM] | fluorescence, % of fluorescein control [7] 0.112% [at 18.6 µM] | fluorescence, % of fluorescent control [15] 0.278% [at 18.6 µM] | Potency [10] | Potency [11] | Potency [12] | Potency [14]

C1C[C@@H]2[C@H]3CC[C@H](C3)[C@@H]2C1
inactive: outcome [1] | Potency [2] | outcome [3] | outcome [4] | outcome [5] | Potency [6] | outcome [7] | Potency [15] | Potency [12] | Potency [13] | Potency [14]

C=C1CCC2CC1C2(C)C (centres undefined)
inactive: outcome [1] | Potency [2] | outcome [3] | outcome [4] | outcome [5] | Potency [6] | outcome [7] | Potency [15] | Potency [10] | Potency [11] | Potency [12] | Potency [16] | Potency [13] | Potency [14]
